From PubChem BioAssay AID1159580 (chemical genetic matrix, 2015)
About 2,000 (36%) of roughly 5,500 compounds were called active. About 18% were inconclusive and are not listed. Cut-off read from the data, not from the text of the source: active = normalized growth mostly below about 0.91 (no sharp cut-off); inconclusive = no clear call, values can overlap the other calls; inactive = mostly above about 0.92. This is one part of the list.

Experiment: chemical genetic growth profiling, strain panel (AID 1159580);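 note: tested at 20 µM; growth read once vehicle control cultures reached saturation at 30 °C; 1 = growth at the plate median or of vehicle wells; lower values mean less growth of the strain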
Conditions: growth OD

Measured: normalized growth

COc1c2ccoc2nc2c(OC)c(OCC(O)C(C)(C)O)ccc12 (configuration not stated)
inactive: S. cerevisiae deletion strains, locus YJR075W, strain HOC1, active compounds read low 1.07 | S. cerevisiae deletion strains, locus YKL009W, strain mrt4, active compounds read low 0.944 | S. cerevisiae deletion strains, locus YKL068W, active compounds read low 0.978 | S. cerevisiae deletion strains, locus YKL085W, strain MDH1 (second series), active compounds read low 1 | S. cerevisiae deletion strains, locus YKL085W, strain MDH1, active compounds read low 1 | S. cerevisiae deletion strains, locus YKL160W, strain elf1, active compounds read low 1.03 | S. cerevisiae deletion strains, locus YKL190W, strain CNB1, active compounds read low 0.979 | S. cerevisiae deletion strains, locus YKR001C, strain vps1, active compounds read low 0.985 | S. cerevisiae deletion strains, locus YKR026C, strain gcn3, active compounds read low 1.02 | S. cerevisiae deletion strains, locus YKR091W, strain srl3, active compounds read low 1.01 | S. cerevisiae deletion strains, locus YLL001W, strain dnm1, active compounds read low 1.03 | S. cerevisiae deletion strains, locus YLL026W, active compounds read low 1.01 | S. cerevisiae deletion strains, locus YLL041C, strain sdh2, active compounds read low 1.02 | S. cerevisiae deletion strains, locus YLR027C, strain aat2, active compounds read low 1.03 | S. cerevisiae deletion strains, locus YLR039C, strain RIC1, active compounds read low 0.974 | S. cerevisiae deletion strains, locus YLR058C, strain SHM2, active compounds read low 0.991 | S. cerevisiae deletion strains, locus YLR102C, strain apc9, active compounds read low 0.99 | S. cerevisiae deletion strains, locus YLR113W, strain HOG1, active compounds read low 1.03 | S. cerevisiae deletion strains, locus YLR221C, strain rsa3, active compounds read low 1.03 | S. cerevisiae deletion strains, locus YLR258W, strain gsy2, active compounds read low 1.02 | S. cerevisiae deletion strains, locus YLR262C, strain YPT6 (second series), active compounds read low 1.04 | S. cerevisiae deletion strains, locus YLR262C, strain YPT6, active compounds read low 0.938 | S. cerevisiae deletion strains, locus YLR268W, strain sec22, active compounds read low 1.02 | S. cerevisiae deletion strains, locus YLR320W, strain mms22, active compounds read low 1.03 | S. cerevisiae deletion strains, locus YLR330W, strain CHS5, active compounds read low 0.992 | S. cerevisiae deletion strains, locus YLR342W, strain FKS1 (second series), active compounds read low 0.992 | S. cerevisiae deletion strains, locus YLR342W, strain FKS1, active compounds read low 1.02 | S. cerevisiae deletion strains, locus YLR357W, strain rsc2, active compounds read low 1.06 | S. cerevisiae deletion strains, locus YLR370C, strain arc18, active compounds read low 1.01 | S. cerevisiae deletion strains, locus YLR371W, strain rom2, active compounds read low 0.976 | S. cerevisiae deletion strains, locus YLR384C, strain iki3, active compounds read low 1 | S. cerevisiae deletion strains, locus YLR418C, strain cdc73, active compounds read low 1.04 | S. cerevisiae deletion strains, locus YML016C, strain PPZ1, active compounds read low 0.99 | S. cerevisiae deletion strains, locus YML032C, strain rad52, active compounds read low 0.974 | S. cerevisiae deletion strains, locus YML120C, strain ndi1, active compounds read low 1.02 | S. cerevisiae deletion strains, locus YML124C, strain tub3, active compounds read low 0.99 | S. cerevisiae deletion strains, locus YMR058W, strain fet3, active compounds read low 1.03 | S. cerevisiae deletion strains, locus YMR078C, strain ctf18, active compounds read low 0.97 | S. cerevisiae deletion strains, locus YMR125W, strain sto1, active compounds read low 1.04 | S. cerevisiae deletion strains, locus YMR129W, active compounds read low 1.01 | S. cerevisiae deletion strains, locus YMR205C, strain PFK2, active compounds read low 1.04 | S. cerevisiae deletion strains, locus YMR223W, strain ubp8, active compounds read low 0.961 | S. cerevisiae deletion strains, locus YMR231W, strain pep5, active compounds read low 1 | S. cerevisiae deletion strains, locus YMR263W, strain SAP30, active compounds read low 1.01 | S. cerevisiae deletion strains, locus YMR307W, strain GAS1, active compounds read low 0.941 | S. cerevisiae deletion strains, locus YNL067W, strain RPL9B, active compounds read low 1.03 | S. cerevisiae deletion strains, locus YNL071W, strain lat1, active compounds read low 1.02 | S. cerevisiae deletion strains, locus YNL128W, strain TEP1, active compounds read low 1.01 | S. cerevisiae deletion strains, locus YNL153C, strain GIM3, active compounds read low 1.02 | S. cerevisiae deletion strains, locus YNL183C, strain NPR1, active compounds read low 0.985 | S. cerevisiae deletion strains, locus YNL209W, strain ssb2, active compounds read low 1.02 | S. cerevisiae deletion strains, locus YNL233W, strain BNI4, active compounds read low 1.02 | S. cerevisiae deletion strains, locus YNL248C, strain rpa49, active compounds read low 1.02 | S. cerevisiae deletion strains, locus YNL250W, strain rad50, active compounds read low 0.989 | S. cerevisiae deletion strains, locus YNL271C, strain bni1, active compounds read low 0.989 | S. cerevisiae deletion strains, locus YNL298W, strain CLA4, active compounds read low 0.975 | S. cerevisiae deletion strains, locus YNL307C, strain MCK1, active compounds read low 0.976 | S. cerevisiae deletion strains, locus YNL322C, strain KRE1 (second series), active compounds read low 1.03 | S. cerevisiae deletion strains, locus YNL322C, strain KRE1, active compounds read low 0.995 | S. cerevisiae deletion strains, locus YNR049C, strain mso1, active compounds read low 1.02 | S. cerevisiae deletion strains, locus YNR052C, strain pop2, active compounds read low 0.962 | S. cerevisiae deletion strains, locus YOL006C, strain TOP1, active compounds read low 1.01 | S. cerevisiae deletion strains, locus YOL012C, strain htz1 1.86 | S. cerevisiae deletion strains, locus YOL147C, strain pex11, active compounds read low 0.996 | S. cerevisiae deletion strains, locus YOR001W, strain rrp6, active compounds read low 1.02 | S. cerevisiae deletion strains, locus YOR061W, strain CKA2, active compounds read low 0.997 | S. cerevisiae deletion strains, locus YOR069W, strain VPS5, active compounds read low 0.99 | S. cerevisiae deletion strains, locus YOR070C, strain gyp1, active compounds read low 1 | S. cerevisiae deletion strains, locus YOR080W, strain dia2, active compounds read low 0.999 | S. cerevisiae deletion strains, locus YOR083W, strain WHI5, active compounds read low 1.03 | S. cerevisiae deletion strains, locus YOR106W, strain vam3, active compounds read low 1.04 | S. cerevisiae deletion strains, locus YOR136W, strain idh2, active compounds read low 0.982 | S. cerevisiae deletion strains, locus YOR144C, strain elg1, active compounds read low 0.978 | S. cerevisiae deletion strains, locus YOR184W, strain ser1, active compounds read low 0.946 | S. cerevisiae deletion strains, locus YOR231W, strain MKK1, active compounds read low 1.01 | S. cerevisiae deletion strains, locus YOR265W, strain rbl2, active compounds read low 1 | S. cerevisiae deletion strains, locus YOR270C, strain vph1, active compounds read low 1.07 | S. cerevisiae deletion strains, locus YOR290C, strain snf2, active compounds read low 1.02 | S. cerevisiae deletion strains, locus YOR316C, strain cot1, active compounds read low 0.99 | S. cerevisiae deletion strains, locus YPL051W, strain arl3, active compounds read low 1.05 | S. cerevisiae deletion strains, locus YPL055C, strain LGE1, active compounds read low 1.03 | S. cerevisiae deletion strains, locus YPL078C, strain atp4, active compounds read low 1.03 | S. cerevisiae deletion strains, locus YPL106C, strain sse1, active compounds read low 1.02 | S. cerevisiae deletion strains, locus YPL240C, strain hsp82, active compounds read low 1 | S. cerevisiae deletion strains, locus YPL241C, strain CIN2, active compounds read low 0.992 | S. cerevisiae deletion strains, locus YPL256C, strain CLN2, active compounds read low 1.03 | S. cerevisiae deletion strains, locus YPR119W, strain clb2, active compounds read low 0.998 | S. cerevisiae deletion strains, locus YPR141C, strain kar3, active compounds read low 0.995 | S. cerevisiae deletion strains, locus YPR163C, strain tif3, active compounds read low 0.98 | S. cerevisiae deletion strains, locus YPR167C, strain met16, active compounds read low 0.992 | S. cerevisiae deletion strains, strain wtn01, active compounds read low 1.02 | S. cerevisiae strains, strain wild type, active compounds read low 0.996
